Several values for one entry are separate records, joined by “and”; a condition that tells them apart may be missing. Equal values may be shown once. Records with an inconclusive call do not appear. A call without a number means that no potency is given here. Values without a mark were called inactive. Activity calls are given as the source filed them. Calls follow the shape of the dose curve; as a rule, active = well fitted cell-killing curve with a large enough effect in the repeat runs; inconclusive = weak or mixed curves; inactive = flat fitted curve, though single readings scatter.
Potency is read from the fitted curve at half-maximal effect.

The test can be described thus: qHTS assay to identify small molecule antagonists of the estrogen receptor beta (ER-beta) signaling pathway - cell viability counter screen (AID 1259382). Also: nearly all actives have a fitted effect of over 55% in size. Conditions: ER-beta-UAS-bla HEK293T viability, CellTiter-Glo luminescence, 16 h; series mostly up to 92.4 µM. An excerpt:
U.S. Tox21 Program National Center for Advancing Translational Sciences [NCATS] NIH Chemical Genomics Center [NCGC] U.S. Environmental Protection Agency [EPA] National Institutes of Environmental Health Sciences [NIEHS] National Toxicology Program [NTP] U.S. Food and Drug Administration [FDA] Tox21 Assay Overview: Estrogen receptor (ER), a nuclear hormone receptor, plays an important role in development, metabolic homeostasis and reproduction. Two subtypes of ER, ER-alpha and ER-beta, have similar expression patterns with some uniqueness in both types. Endocrine disrupting chemicals (EDCs) and their interactions with steroid hormone receptors like ER causes disruption of normal endocrine function. To identify the compounds that inhibit ER signaling, an ER-beta-UAS-bla GripTite cell line (Life Technologies, Madison, WI, USA) containing a beta-lactamase reporter gene under the control of an UAS response element was used to screen Tox21 10K compound library. The cytotoxicity of the Tox21 compound library against the ER-beta-bla cell line was tested in parallel by measuring the cell viability using CellTiter-Glo assay in the same wells.
Tox21 Assay Protocol Summary: ER-beta-UAS-bla HEK293T cells were dispensed at 2,000 cells/4 uL of assay medium containing 2% charcoal stripped FBS per well into black wall/clear-bottom 1536-well plates using a Multidrop Combi (ThermoFisher Scientific, Waltham, MA) dispenser. After the assay plates were incubated at a 37C and 5% CO2 for 6 hr, 23 nL of compounds dissolved in DMSO, positive controls or DMSO only was transferred to the assay plate by a Pintool station (Kalypsys, San Diego, CA), followed by addition of 1 uL (1nM as final concentration) of 17-beta-estradiol (E2) in assay medium using a Flying Reagent Dispenser (FRD, Aurora Discovery, San Diego, CA). The plates were incubated at 37C and 5% CO2 for 16 hr. Then 1 uL of LiveBLAzer B/G FRET substrate was added using a Flying Reagent Dispenser, the plates were incubated at room temperature for 2 hours, and fluorescence intensity was measured by an Envision plate reader (PerkinElmer, Shelton, CT). For cell viability readout that measures cytotoxicity, 4 uL/well of CellTiter-Glo reagent was added into the assay plates using a FRD. After 30 min incubation at room temperature, the luminescence intensity in the plates was measured using a ViewLux (PerkinElmer) plate reader.
As to `CCCCCc1ccc(Cl)cc1`, the Potency result is “inactive”.

For `COc1ccc(NC(=O)CC(C)=O)cc1`, the Potency entry is “inactive”.

As to `CC/C=C\CCCCCO`, the Potency result was “inactive”.

`NC[C@H]1O[C@H](O[C@H]2[C@H](O[C@@H]3O[C@H](CO)[C@@H](O)[C@H]3O)C(O)[C@H](N)C[C@@H]2N)[C@H](N)[C@@H](O)[C@@H]1O` (stereo not given in full): the activity change, negative = cytotoxicity was 0.11% [at 8.39 µM].

Turning to `CCOC(=O)NNc1ccc(N(CC)CC(C)O)nn1` (stereo not given), the Potency entry is “inactive”.

Turning to `Cc1c(C)c2c(c(C)c1OC(=O)c1cccnc1)CC[C@@](C)(CCC[C@H](C)CCC[C@H](C)CCCC(C)C)O2`, the Potency entry is “inactive”.

As to `CCC(C)(CCC(C)C)C(=O)[O][Sn]([CH3])([CH3])[O]C(=O)C(C)(CC)CCC(C)C` (stereo not given), the Potency result was “inactive”.

Consider `CCCCCCCCCCCCCCCC[N+](C)(C)CC`, for which the Potency is 34.5 µM (active) and 23.7 µM (active).

`CC(C)(C)c1ccc(C(O)CCCN2CCC(C(O)(c3ccccc3)c3ccccc3)CC2)cc1` (stereo not given): the Potency entry is “inactive”.

Take `CC(=O)OCC=C(C)C`: the Potency result was “inactive”.

As for `OC1CCCc2ccccc21` (stereo not given), the Potency entry was “inactive”.

Take `CCCCCC(C)OC(=O)COc1ccc(Cl)c2cccnc12` (stereo not given): the Potency entry is “inactive”.

Consider `O=[N+]([O-])c1ccc(O)cc1C(F)(F)F`, for which the Potency result was “inactive”.

As to `CC(C)(C)C1CCC(=O)CC1`, the Potency entry is “inactive”.

On to `Cc1ccc(C)cc1`, for which the Potency entry is “inactive”.

For the compound `Cc1ccc(C(C)C)cc2c(C)ccc1-2`, the Potency entry was “inactive”.

Turning to `CCC(=O)C(=O)CC`, the Potency entry is “inactive”.

As to `NC(=S)NC(N)=S`, the Potency result was “inactive”.

In the case of `C#CC1(O)CC[C@H]2[C@@H]3CCC4=CCCC[C@@H]4[C@H]3CC[C@@]21C` (stereo not given in full), the Potency is 61.1 µM (active) and 26.6 µM (active).

As for `Nc1ccc(NCCO)c([N+](=O)[O-])c1`, the Potency result is “inactive”.

For the compound `CCOC(=O)Cn1cccc1-c1nc(-c2ccc(OC)cc2)c(-c2ccc(OC)cc2)s1`, the Potency entry was “inactive”.

Regarding `O=C(O)c1ccc2cc(C(=O)O)ccc2c1`, the Potency result is “inactive”.

For `CCCCCCCCCCC[C@@H](C[C@@H]1OC(=O)[C@H]1CCCCCC)OC(=O)[C@H](CC(C)C)NC=O`, the Potency entry was “inactive”.

For the compound `C[Si](Cl)(c1ccccc1)c1ccccc1`, the Potency entry is “inactive”.

For the compound `Nc1cc(Cl)c(O)c(Cl)c1`, the Potency entry is “inactive”.

Take `C[C@@H](O)[C@H](N)C(=O)O`: the activity change, negative = cytotoxicity is 0.119% [at 19 µM].

Regarding `COc1cc(S(=O)(=O)O)c(C)cc1N=Nc1c(O)ccc2cc(S(=O)(=O)O)ccc12`, the Potency result is “inactive”.

Turning to `OCC(F)(F)F`, the Potency entry is “inactive”.

On to `Sc1nc2ccccc2s1`, for which the Potency result was “inactive”.

For the compound `Cc1c2ccccc2c(C)c2c1ccc1ccccc12`, the Potency is 24.3 µM (active).

As for `O=C(Nc1ccc2c(O)c(N=Nc3ccc(N=Nc4ccc(S(=O)(=O)O)cc4)cc3)c(S(=O)(=O)O)cc2c1)c1ccccc1`, the Potency result is “inactive”.

Take `CCCCCCCC/C=C\CCCCCCCCN`: the Potency entry was “inactive”.

In the case of `[Cl][Pt-2]([Cl])([Cl])[Cl]`, the Potency result is “inactive”.

As to `CCCC(=O)OCCc1ccccc1`, the Potency result was “inactive”.

As to `c1ccc(C(O[C@@H]2CCCN(CCc3ccc4c(c3)OCO4)C2)c2ccccc2)cc1`, the Potency result was “inactive”.

As for `CCO[Si](OCC)(OCC)OCC`, the Potency entry was “inactive”.

Regarding `CCc1ccc(Br)cc1`, the Potency result was “inactive”.

Take `O=c1oc2cc(O)ccc2c2oc3cc(O)ccc3c12`: the Potency result was “inactive”.

In the case of `c1cnccn1`, the Potency entry is “inactive”.

For `OCCN1CCN(CCCN2c3ccccc3Sc3ccc(C(F)(F)F)cc32)CC1`, the Potency is 21.1 µM (active).

(Values after PubChem BioAssay (Tox21).)
